In the supplement of paper PMC12636033:
± gives the standard deviation of the averaged measurements. The full ranking holds about 33,000 sequences; the median of “E-score (rank enrichment, -0.5 to 0.5)” is about -0.0075, and the highest 2% start at about 0.23. The sample as a whole holds a higher share of the highest values than the screen did.

The sequences below were run on WT Max(13-93) synthetic (M65Nle) (assay: PBM 8-mer E-score (E-score (rank enrichment, -0.5 to 0.5)); higher = stronger preferential binding).
Procedure: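 Protein binding microarray (universal PBM chip covering all 10-mers in fixed probe flanks) with chemically synthesized human Max(13-93) bHLH-LZ analogs (not full-length Max) bearing noncanonical residues (hArg, Tha, Aib, Nle at 65) and aromatic Cys staples. Read-out per 8-mer (and its reverse complement): E-score (rank-based enrichment, -0.5 to 0.5) and Z-score of median probe intensity.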

Sequence | PBM 8-mer E-score
ACGTGCCT | 0.252 ± 0.0048
ATATATCA | 0.19 ± 0.073
GGTGGCAC | -0.131 ± 0.071
ACGTGTAT | 0.4013 ± 0.0019
CAAACAGC | 0.244 ± 0.0038
ATAACCGA | -0.0219 ± 0.011
CACACGAC | 0.13 ± 0.11
ATTACCCA | 0.146 ± 0.11
CAGCATAG | -0.0673 ± 0.062
ACTGTCCC | 0.1452 ± 0.001
AACAAATA | 0.235 ± 0.039
ATATAGTA | 0.228 ± 0.029
ATGCGATG | 0.054 ± 0.083
AACACCGC | -0.0751 ± 0.024
CTTTCTAA | 0.0817 ± 0.047
ATTGCTTA | 0.0363 ± 0.041
CGTATCCC | -0.27 ± 0.076
TGCTACCA | 0.081 ± 0.0046
AGAACTGC | -0.0987 ± 0.0029
GGCATGCA | 0.0781 ± 0.042
ACTGGTTG | -0.086 ± 0.065
CTGCCAAG | -0.0342 ± 0.067
CTATTTTA | 0.0787 ± 0.12
CGGCCAGA | -0.212 ± 0.006
AATGTAAA | 0.278 ± 0.0039
CGCACAGC | -0.171 ± 0.087

Sequence | PBM 8-mer E-score
TGAGCTCA | -0.206 ± 0.065
AATGACAG | 0.103 ± 0.13
ATTAAACG | 0.255 ± 0.023
GCAGTGAA | 0.0345 ± 0.11
AATCCTGG | -0.171 ± 0.16
CATGATGC | 0.124 ± 0.073
CACAATAC | 0.204 ± 0.018
CTGATTTA | 0.0789 ± 0.0019
ACCCGCCC | 0.0569 ± 0.092
GTTTCCAA | 0.0481 ± 0.061
CAAATCAC | 0.0214 ± 0.064
TATATAGA | 0.104 ± 0.084
AAAACCTA | 0.259 ± 0.038
CACATGAA | 0.1797 ± 0.00019
ATAATTTA | 0.228 ± 0.014
GCGTGCCC | -0.0787 ± 0.13
AGAGAGCG | -0.102 ± 0.039
AATAAATA | 0.168 ± 0.017
AAGACACA | 0.0963 ± 0.021
ACATGAAG | 0.0102 ± 0.026
ATCATTAA | 0.238 ± 0.023
ATAAAATA | 0.244 ± 0.0078
CTTTCCGC | -0.00053 ± 0.0035
ACGTCGGA | -0.0798 ± 0.0092
TTGATAAA | 0.25 ± 0.021
GACCTTAC | -0.127 ± 0.056

Sequence | PBM 8-mer E-score
AATGCATT | 0.345 ± 0.024
AGCCTAGG | -0.0541 ± 0.089
CCACGTCC | -0.0561 ± 0.11
ATCTAAGG | 0.00267 ± 0.011
ATCAGACG | -0.142 ± 0.13
GAACCAGC | -0.132 ± 0.07
CCATGACC | -0.0452 ± 0.14
GGCATGTA | 0.135 ± 0.023
ACAGGAGA | 0.0713 ± 0.014
AAATGCAT | 0.229 ± 0.035
ACTACACA | 0.306 ± 0.067
ACGCCCTC | 0.0691 ± 0.11
GGTGTATA | 0.108 ± 0.039
ACATCCGA | -0.16 ± 0.072
CGATGTGA | -0.114 ± 0.17
ACAACGTG | 0.255 ± 0.089
ACTAAGAC | -0.0588 ± 0.021
CGTGCCCA | -0.00988 ± 0.079
AAATGCGT | 0.0113 ± 0.099
AGTGTTCC | -0.151 ± 0.007
GCCTACAC | -0.0291 ± 0.029
AATGTAAT | 0.12 ± 0.11
CACCCGAG | -0.19 ± 0.056
AAAATGAA | 0.138 ± 0.00081
CAATATAG | 0.117 ± 0.021
ACTAGACT | 0.0207 ± 0.063

Sequence | PBM 8-mer E-score
AAAGATAA | 0.234 ± 0.029
ATGGTAAC | 0.159 ± 0.045
GTATAAAC | 0.097 ± 0.035
GAGAGGTA | -0.0899 ± 0.13
ATTTTCTA | 0.24 ± 0.019
AATGGGAA | 0.0482 ± 0.059
CGAAACGC | -0.14 ± 0.0054
GATTAAAC | 0.0366 ± 0.087
ATAATTTG | 0.254 ± 0.031
CATATAAG | 0.21 ± 0.012
AAAGATAG | 0.0319 ± 0.07
AACATGCG | 0.221 ± 0.0062
CGGTCCAA | -0.19 ± 0.19
AATAATAG | 0.14 ± 0.12
ACCATGTC | 0.0659 ± 0.016
CATAAAAA | 0.213 ± 0.085
AAACATAT | 0.144 ± 0.0056
ACCACGCA | 0.104 ± 0.042
TTATATAA | 0.256 ± 0.13
AACAATGC | 0.161 ± 0.14
ATACTGTG | 0.012 ± 0.036
AATAATTA | 0.237 ± 0.058
CGGGTACG | -0.133 ± 0.043
ATCAATTA | 0.225 ± 0.04
